Screening data: PubChem BioAssay, National Center for Advancing Translational Sciences (NCATS)
RECQ1 inh – RECQ1 (human) helicase inhibition; actives 0.54% (n = 240,000); RECQ1 DNA unwinding, red fluorescence kinetic read; Potency, µM (series often up to 57.3 µM), without a hit: at the top dose activity, negative = inhibition, actives largely listed as inhibitors; AID 2549; P46063;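 note: plate controls were vehicle for no effect and no enzyme for full effect; nearly all actives have a fitted effect of over 30% in size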
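50 nM RECQ1T1 preincubated 15 min with compound in Tris pH 8.0 buffer with MgCl2, DTT, Tween-20 and 2.5 ug/ml poly(dI-dC); started with 200 nM TAMRA/BHQ-2 forked duplex and 2 mM ATP. Unwinding read as fluorescence (525/598 nm), two reads 2 h apart.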
GLS inh – blocks human kidney-isoform glutaminase activity; O94925; AID 624170; actives 0.21% (n = 410,000); GLS enzymatic activity, qHTS titration; Potency, µM (titrated, usually from 45.5 µM), inactives show top-dose activity change, negative = inhibition, actives largely listed as inhibitors
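Coupled fluorescence readout: glutamate oxidase/HRP/Amplex Red detect glutamate formed by hKGA from L-glutamine (1 mM solution added). Buffer 45 mM KH2PO4 pH 8.2, 0.02% Tween-20; reads at t0 and 30 min RT.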
PGK inhibitor – blocks T. brucei phosphoglycerate kinase; P07378; PGK/GAPDH coupled, Kinase-Glo luminescence, 60 min; Potency, µM (titrated, usually from 57.5 µM), for inactives: at the highest dose activity change, negative = inhibition, actives largely listed as inhibitors; actives 0.043% (n = 380,000); note: nearly all actives have a fitted effect of over 60% in size
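Luminescent ATP detection (Kinase-Glo Plus) follows a 60-minute room-temperature incubation, with wells lacking PGK as controls. Buffer: 100 mM TEA (pH 7.6), 5 mM MgCl2, 0.01% Tween-20. Coupling enzyme GAPDH (100 nM final) supplies unstable 1,3-BPG in-well.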
APEX1 inh – inhibitors of human APE1 endonuclease; P27695; Potency, µM (top dose mostly 65.8 µM), for the others: top-dose activity change, negative = inhibition, usual class: inhibitors; actives 0.35% (n = 350,000); AID 2517; recombinant APE1, TAMRA/BHQ-2 abasic DNA cleavage fluorescence;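 note: plate controls were vehicle for no effect and reference inhibitor for full effect; nearly all actives have a fitted effect of over 55% in size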
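APE1 at 0.75 nM preincubated 15 min at room temperature with compound. Reaction then started with 50 nM double-stranded THF-abasic substrate labelled with TAMRA/BHQ-2, and 525/598 nm fluorescence read kinetically. Activity taken as third-minus-first read difference, normalized to DMSO and NSC13755 controls.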
BLM inh – inhibitors of human Bloom syndrome helicase BLM; P54132; recombinant BLM DNA unwinding, fluorescence dequenching; Potency, µM (titrated, usually from 56.1 µM), for inactives: top-dose activity change, negative = inhibition, usual class: inhibitors; actives 0.2% (n = 350,000);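 note: plate controls were vehicle for no effect and no enzyme for full effect; nearly all actives have a fitted effect of over 35% in size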
FEN1 inhibitor – inhibitors of human flap endonuclease 1. Potency, µM (titrated, usually from 114 µM), for the others: at the highest dose activity change, negative = inhibition, usual class: inhibitors. Recombinant FEN1 flap cleavage, fluorescence, 15 min. actives 0.35% (n = 390,000). P39748; note: nearly all actives have a fitted effect of over 65% in size
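Nuclease activity of 10 nM FEN1 was measured after 15 min of room-temperature exposure to titrated compounds, by adding 50 nM flap substrate and reading plates at 0 and 15 min.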
An asterisk follows results filed as active; i = inactive; u = inconclusive; x = not tested or not shown; ! = not confirmed by another sample; [ ] = dose if it differs, or a comment. A selection: hits, their analogues and other compounds. The true share with any hit is near 0.86%. Calls come from the whole dose curve; as a rule, active = well fitted curve in the direction sought with a large enough effect; inconclusive = small, poorly fitted or top-dose-only effect, or another doubt; inactive = no such curve, though single readings can be large; an effect the other way counts as inactive or inconclusive. Unless noted, % is set by controls: 0 for no effect and ±100 for the full control effect; potency is the fitted concentration of half-maximal effect.

SMILES	RECQ1 inh	GLS inh	PGK inhibitor	APEX1 inh	BLM inh	FEN1 inhibitor
CCC1CC2CC3c4[nH]c5ccc(OC)cc5c4CCN(C2)C13 (centres undefined)	x	21%[99.4 µM]	x	x	x	x
S=C(SSC(=S)N1CCCCC1)N1CCCCC1	x	13%	x	x	x	x
Cc1ccsc1/C=C1\C(=O)NC(=S)N(C)C1=O	x	25%	-14%	-11%	5%	79µM*
Nc1c(Cl)c(Cl)nc(C(=O)O)c1Cl	-1%	x	x	-2%	x	x
CN1/C(=C\C=C2C(=O)NC(=O)NC2=O)C(C)(C)c2ccccc21	-14%	-1%	3%	3%	2%	9%
C[C@]12CCC3C(CCC4=CC(=O)CC[C@@H]43)C1CCC2O (some centres undefined)	x	-14%	x	x	x	x
O=C1NC(=S)N(c2ccc(F)cc2)C(=O)/C1=C/c1ccco1	x	x	x	0.21µM*	3.2µM*	x
CN[C@H]1C[C@@H](N)[C@H](O)[C@@H](O[C@@H]2O[C@H](CO)[C@H](O)[C@@H]3O[C@]4(O[C@@H]23)O[C@H]([C@@H](N)CO)[C@H](O)[C@@H](O)[C@H]4O)[C@@H]1O	x	1%	x	x	x	x
O=C1NC(=O)N(c2ccc(Cl)cc2)C(=O)/C1=C\c1ccc(Sc2nc3ccccc3[nH]2)o1	25µM*	-21%	-21%	u	-15%	79µM*
CCOc1ccc(N2C(=O)/C(=C/c3ccc(C)o3)C(=O)NC2=S)cc1	x	u	u	-19%	-16%	22µM*
CC[C@H](C)[C@H](NC(=O)[C@H](CO)NC(=O)[C@H](CC(N)=O)NC(=O)[C@H](CC(C)C)NC(=O)[C@H](Cc1ccc(O)cc1)NC(=O)[C@H](CCCCN)NC(=O)[C@H](CCCCN)NC(=O)[C@@H](NC(=O)[C@H](C)NC(=O)[C@H](CCSC)NC(=O)[C@H](CCC(N)=O)NC(=O)[C@H](CCCCN)NC(=O)[C@H](CCCNC(=N)N)NC(=O)[C@H](CC(C)C)NC(=O)[C@H](CCCNC(=N)N)NC(=O)[C@@H](NC(=O)[C@H](Cc1ccc(O)cc1)NC(=O)[C@H](CC(N)=O)NC(=O)[C@H](CC(=O)O)NC(=O)[C@@H](NC(=O)[C@H](Cc1ccccc1)NC(=O)[C@@H](NC(=O)[C@H](C)NC(=O)[C@H](CC(=O)O)NC(=O)[C@H](CO)NC(=O)[C@@H](N)Cc1cnc[nH]1)C(C)C)[C@@H](C)O)[C@@H](C)O)C(C)C)C(=O)N[C@@H](CC(C)C)C(=O)N[C@@H](CC(N)=O)C(N)=O	-1%	x	x	14%	8%	x
COC(=O)/C(C)=C\CC12OC(C)(C)C3CC(C=C4C(=O)c5c(OC)c6c(c(CC=C(C)C)c5OC431)OC(C)(CCC=C(C)C)C=C6)C2=O (centres undefined)	-1%	x	x	-1%	-10%	x
CO/N=C(/C(=O)NC1C(=O)N2C(C(=O)O)=C(CSc3nc(=O)c(O)nn3C)CSC12)c1csc(N)n1 (centres undefined)	-3%	28µM*	x	u	-5%	x
Cc1cccc(N2C(=O)NC(=O)/C(=C/c3ccc([N+](=O)[O-])o3)C2=O)c1	1%	7.1µM*	u	u	-8%	20µM*
CCOC(=O)CCCc1cc[c]([Sb](=[O])([OH])[OH])cc1	x	x	x	x	x	3.5µM*
Cc1ccc(N2C(=O)NC(=O)/C(=C\c3ccoc3)C2=O)cc1	u	-8%	-15%	u	3%	-29%
[O-][Cl+]O	0%	x	x	0%	x	x
Cc1ccc2ccccc2c1	-7%	x	x	5%	x	x
CNc1cc(Cl)c2nonc2c1[N+](=O)[O-]	-5%	0%	1%	-2%	-8%	13µM*
C[C@H]1CC[C@]2(NC1)O[C@H]1C[C@H]3[C@@H]4CC[C@H]5C[C@@H](O)CC[C@]5(C)[C@H]4CC[C@]3(C)[C@H]1[C@@H]2C	x	x	x	-4%	x	x
Oc1c(Br)c(Br)c(Br)c(Br)c1Br	u	17%	u	3%	x	50µM*
O=C1NC(=S)N(c2ccc(F)cc2)C(=O)/C1=C\c1ccoc1	32µM*	128%	10µM*	u	-17%	7.9µM*
c1ccc2nc3ccccc3cc2c1	i	x	x	-3%	-9%	u
NC(N)=NC(=O)c1nc(Cl)c(N)nc1N	6%	-5%	-7%	40µM*!	u	u
CC/C(CC(c1ccccc1)c1c(O)c2ccccc2oc1=O)=N\NC(N)=S (centres undefined)	-4%	10%	i	25µM*	-6%	-4%
C=C(Cl)CCl	-7%	x	x	3%	x	x
CC(C)Oc1cccc(NC(=O)c2ccccc2C(F)(F)F)c1	x	-8%[99.4 µM]	x	x	x	x
